Screening results deposited in PubChem by National Center for Advancing Translational Sciences (NCATS).
HTT cytoprotect: protects HTT-Q103 PC12 cells, measured by ATP | PC12 HTT-Q103 induced, cytoprotection, ATP luminescence, 40 h | 230,000 compounds, 0.14% hits | Potency, µM (doses to about 56.4 µM), hits mostly activators; note: nearly all actives have a fitted effect of over 45% in size
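Compounds were screened for protection of PC12 cells against cell death after tebufenozide induction (100 nM final) of mutant Huntingtin exon 1 (Q103) fused to GFP.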
HttQ103 aggreg: reduces HttQ103-GFP aggregates in PC12 cells. PC12 HttQ103-GFP aggregates, Acumen cytometry, 40 h. Potency, µM (highest dose often 46.1 µM), actives largely listed as inhibitors. 220,000 compounds, 1.1% hits; note: nearly all actives have a fitted effect of over 60% in size
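Read-out: GFP aggregate count by laser scanning cytometer (488 nm excitation, 500-530 nm emission, 1–25 µm objects >6 SD above background). Cells: PC12, inducible HTTex1-Q103-GFP, 100 nM tebufenozide; compounds titrated.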
ALDH1A1 inh: ALDH1A1 (human) enzyme inhibition; P00352; Purified ALDH1A1, NADH fluorescence, propionaldehyde substrate; Potency, µM (series often up to 75.3 µM), actives largely listed as inhibitors; 220,000 compounds, 7.3% hits; AID 1030; active = well fitted inhibition curve with a large enough effect, not every such curve was filed as active; inconclusive = small, poorly fitted or top-dose-only effect, or another doubt; inactive = no such curve, though single readings can be large or run the other way
Target sequence (P00352 whole entry, looked up): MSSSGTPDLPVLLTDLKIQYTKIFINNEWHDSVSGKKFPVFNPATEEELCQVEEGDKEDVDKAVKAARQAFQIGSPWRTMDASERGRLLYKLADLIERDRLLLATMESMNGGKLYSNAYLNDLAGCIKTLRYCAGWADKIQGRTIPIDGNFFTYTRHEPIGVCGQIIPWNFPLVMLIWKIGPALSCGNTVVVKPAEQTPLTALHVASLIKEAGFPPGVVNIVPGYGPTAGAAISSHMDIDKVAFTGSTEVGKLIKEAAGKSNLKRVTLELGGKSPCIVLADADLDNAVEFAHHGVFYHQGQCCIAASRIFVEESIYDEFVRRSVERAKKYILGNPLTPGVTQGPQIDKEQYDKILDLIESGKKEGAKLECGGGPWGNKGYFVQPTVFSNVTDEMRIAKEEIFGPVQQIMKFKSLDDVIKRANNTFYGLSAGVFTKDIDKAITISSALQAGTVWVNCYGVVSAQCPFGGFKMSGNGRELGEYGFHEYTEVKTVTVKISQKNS
CBFb-RUNX1 inh: blocks binding between human CBF-beta and RUNX1. Q01196+Q13951. AlphaScreen CBFb-His/RUNX1-biotin binding, biochemical. Potency, µM (doses to about 59.8 µM), usual class: inhibitors. 230,000 tested, under 10 active. AID 1477
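Compounds were screened at multiple concentrations against a preformed CBF-beta(His)/RUNX1(biotin) complex (30 nM of each) for 15 min at room temperature, followed by 90 min with nickel and streptavidin beads and AlphaScreen reading.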
HPGD inh: blocks human HPGD enzyme activity. P15428. AID 894. Potency, µM, hits mostly inhibitors. 150,000 compounds, 4.3% hits. purified HPGD, NADH fluorescence kinetic, PGE2 substrate; active = well fitted inhibition curve with a large enough effect, not every such curve was filed as active; inconclusive = small, poorly fitted or top-dose-only effect, or another doubt; inactive = no such curve, though single readings can be large or run the other way
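NADH formation kinetics: reaction with 30 uM PGE2 and 1 mM NAD+ (final), 20 nM enzyme, Tris-HCl pH 8 with Tween 20, after 15 min compound preincubation at room temperature. Fluorescence change, last versus first of five reads.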
PNC assembly inh: perinucleolar compartment assembly inhibition. PC3M PTB-GFP, PNC prevalence imaging, 16 h; stronger effect = lower value. activity change (PNC), negative = inhibition, % at 10 µM. 140,000 compounds, 3.1% hits. AID 2417;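 active = readout at or below -70, meaning at least 70% loss of cells showing the perinucleolar compartment, a nuclear body marking cancer cells; inconclusive = readout between -30 and a set limit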
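Read-out is percentage of cells bearing a perinucleolar compartment, from automated 20x imaging of fixed, Hoechst-stained PC3M PTB-GFP cells. Cells were seeded 4 h, then exposed 16 h to compound (23 nl of library stock) in duplicate plates.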
A number is an active result; . = inactive; ? = inconclusive; / = no result given; [ ] = another dose, or the depositor's remark. Sampled rows, rich in hits. Any-hit rate of the full collection: about 11%. Unless noted, calls come from the whole dose curve; as a rule, active = well fitted curve in the direction sought with a large enough effect; inconclusive = small, poorly fitted or top-dose-only effect, or another doubt; inactive = no such curve, though single readings can be large; an effect the other way counts as inactive or inconclusive.

SMILES	HTT cytoprotect	HttQ103 aggreg	ALDH1A1 inh	CBFb-RUNX1 inh	HPGD inh	PNC assembly inh
COc1ccc(-n2c(SC(C)C(=O)Nc3ncc(Cl)cc3Cl)nc3ccccc32)cc1 (configuration not stated)	.[10 µM]	.	?	.	.	-111
Fc1ccc(CSc2nncn2NCc2ccccc2)cc1	.[10 µM]	.	.	.	.	.
CCOc1ccc(/C=C2\SC(=S)N(Nc3ccccc3)C2=O)cc1OC	.[10 µM]	?	3.16µM	.	.	.
Cc1cc(C)c2c(-n3cccc3)c(C(=O)NNS(=O)(=O)c3ccccc3)sc2n1	.	.	4.5µM	.	.	.
Cc1ccc2nc(NCCN)c3ncc(C)n3c2c1	/	/	/	.	/	/
CCc1nc(N)c(C#N)c(-c2ccncc2)c1C	.[0.074 µM]	.	.	.	.	.
Nc1nc(CN2CCN(c3ccccc3)CC2)nc(N2CCCc3ccccc32)n1	.[0.074 µM]	.	?	.	.	.
COc1ccc(NC(=O)CC2SC(=Nc3ccccc3)NC2=O)c(OC)c1 (configuration not stated)	.	.	.	.	.	?
Cc1noc(C)c1-c1ccc2ncnc(NCc3cc(F)cc(F)c3)c2c1	/	/	/	.	/	/
COc1cc(NCCCCCCCN)c2ncccc2c1	.[10 µM]	1.78µM	3.55µM	.	.	?
Clc1ccc2ncc(-c3nnnn3-c3ccccc3)c(-c3ccccc3)c2c1	.	.	11µM	.	.	?
COc1ccc2ccccc2c1C1CC(=O)N2CN(C3CCCCC3)CSC2=C1C#N (configuration not stated)	.	?	28µM	.	18µM	.
COc1ccc2nc(NS(=O)(=O)c3ccc(NC(C)=O)cc3)sc2c1	.[10 µM]	.	.	.	28µM	.
CC1(C)CC(C)(O)P(=O)(c2ccccc2)O1 (configuration not stated)	.	.	.	.	.	.
Cc1ccc(C(=O)N/N=C\c2ccccc2[N+](=O)[O-])cn1	.	.	.	.	/	/
COc1cccc([C@@H]2Oc3ccc(OC)cc3C(=O)[C@H]2OC(=O)NCc2ccco2)c1	.	/	.	.	.	/
COc1ccc(NC(=O)CC2CCCC2)cc1S(=O)(=O)N1CCCCC1	.[10 µM]	.	.	.	.	.
CCOc1ccc(Cl)cc1/C=N/O	.	.	.	.	11.2µM	.
N/C(COc1cc(Cl)cc(Cl)c1)=N\O	.[10 µM]	.[9.22 µM]	/	.	/	/
CN(C)c1ccc(C(=S)NC2CCCCC2)cc1	.[10 µM]	.[9.22 µM]	3.5µM	.	/	/
CN(CC(=O)NCc1ccccn1)S(=O)(=O)c1ccc(Br)cc1	/	/	.	.	/	/
COc1ccc2nc(SCC(=O)Nc3ccccc3C)[nH]c2c1	.	.	?	.	.	.
CC(C)c1ccc(C2CC(=O)N3CN(Cc4ccco4)CSC3=C2C#N)cc1 (configuration not stated)	.	.	14µM	.	16µM	.
c1cc2c(cc1C1=NNC(=NC3CC3)SC1)OCCO2	.	?	10µM	.	/	/
[O][C@H]1[C@@H](O)[C@@H](CO)O[C@@H](O[C@@H]2[C@@H]3OC[C@H]2O[C@H](O[C@@H]2[C@@H](O)[C@H](C[C@@H]4[C@@H]5OC[C@H]4O[CH][C@@H]5O)O[C@H](CO)[C@@H]2OS(=O)(=O)O)[C@@H]3OS(=O)(=O)O)[C@@H]1O	/	/	.	/	.	/
SMILES	HTT cytoprotect	HttQ103 aggreg	ALDH1A1 inh	CBFb-RUNX1 inh	HPGD inh	PNC assembly inh
CC1=C(C(=O)Nc2ccccn2)C(c2ccc(Br)cc2)n2ncnc2N1 (configuration not stated)	.	.	?	.	.	.
O=C(Cn1cc(C(=O)c2ccco2)c2ccccc21)NC1CC1	.[10 µM]	.[9.22 µM]	.	.	/	/
O=C(CSc1nc2ccccc2[nH]1)Nc1ccc(F)cc1	.	.	.	.	.	.
CN(C)c1ccc(C(=O)NN2C(=O)c3ccccc3C2=O)cc1	.	.	.	.	/	/
O=C1C2C3C=CC(C2C(=O)N1c1cccc(O)c1)C1C2C(=O)N(c4cccc(O)c4)C(=O)C2C31 (configuration not stated)	.[10 µM]	.	1.41µM	.	/	/
O=c1cnc2cnc(Oc3ccccc3)nc2n1CCc1ccccc1	.	/	?	/	.	/
O=S(=O)(Nc1ccc(S(=O)(=O)N2CCCCC2)cc1)c1cccs1	.[0.074 µM]	.	13µM	.	.	-102
CC(C)Oc1cccc(-c2nnc(SCC(=O)Nc3ccc4c(c3)OCCO4)n2N)c1	.	.	13µM	.	.	.
COc1cccc(CN2CCNC(=O)C2CC(=O)NCCn2cccn2)c1OC (configuration not stated)	.[10 µM]	.[9.22 µM]	.	.	/	/
O=C(C1CC1)N1CCc2cc(Br)cc(S(=O)(=O)NCc3ccccn3)c21	.	.	?	.	.	.
CC(NC(=O)COc1ccccc1-c1ccccc1)c1ccccc1 (configuration not stated)	.[10 µM]	?	.	.	.	.
COc1ccc(CN2CCNC(=O)C2CC(=O)NCCC2=CCCCC2)cc1OC (configuration not stated)	.[10 µM]	.[9.22 µM]	?	.	/	/
COc1ccc(CN2CCCC(C(=O)c3cccc(OC(C)C)c3)C2)cc1Cn1cccn1 (configuration not stated)	.[10 µM]	.[9.22 µM]	.	.	/	/
CCOC(=O)c1ccc(N=c2sc(C(=O)OC)cc(=O)n2CCCN2CCOCC2)cc1	.	.	.	.	.	.
CC1=C(C(=O)Nc2ccccn2)C(c2ccc(Cl)cc2)NC(=S)N1 (configuration not stated)	.	.	3.5µM	.	/	/
CSc1ccc(OC2CCCCC2NS(=O)(=O)c2ccc(Cl)cc2)cc1 (configuration not stated)	.[10 µM]	.	0.45µM	.	.	.
CCC(C)NS(=O)(=O)c1ccc(S(=O)(=O)N(CC(=O)Nc2ccccc2)Cc2ccco2)cc1 (configuration not stated)	.	.	25.1µM	.	.	.
CCN(CC)c1ccc2cc(-c3nc4ccccc4n3C)c(=O)oc2c1	.	?	?	.	.	?
Cc1nc2ccccc2n1S(=O)(=O)c1ccc(Br)cc1	/	.	.	.	.	-109
CCN(CC)S(=O)(=O)c1ccc(C)c(NC(=O)/C=C/c2cccs2)c1	.[10 µM]	?	0.708µM	.	.	.
Cc1cccc(-n2nnnc2SC(C)C(=O)NCCC2=CCCCC2)c1 (configuration not stated)	?	?	5µM	.	.	.
O=C(Nc1cc(S(=O)(=O)N2CCOCC2)ccc1N1CCOCC1)c1cc2c(s1)CCC2	.[10 µM]	.[9.22 µM]	/	.	/	/
CCN(CC)c1ccc(NS(=O)(=O)c2ccc3c(c2)oc(=O)n3C)c(C)c1	.	.	?	.	13µM	.
O=C(N/N=C/c1ccc(O)cc1)c1ccc(NC(=O)c2ccccc2Br)cc1	.	.	?	.	14µM	.
Cn1cnnc1SC1CCCCC1NS(=O)(=O)c1ccccc1 (configuration not stated)	.	.	7.94µM	.	.	?
CN1/C(=C\C=N\NC(=O)c2cccnc2)C(C)(C)c2ccccc21	.	6.3µM	.	.	/	/
Cc1cc(C)nc(-n2nc(C)cc2NC(=O)CN2CCCC2)n1	.	.	?	.	/	/
